The source made the active and inactive calls. Rule for the calls: active = hit-call score of the fitted dose curve at least 0.9, where 1 is the maximum; inactive = score below 0.9.

The AC50 is the midpoint of the concentration-response curve, whichever way the signal moves.

E-selectin (Homo sapiens), sequence (P16581 whole entry, looked up): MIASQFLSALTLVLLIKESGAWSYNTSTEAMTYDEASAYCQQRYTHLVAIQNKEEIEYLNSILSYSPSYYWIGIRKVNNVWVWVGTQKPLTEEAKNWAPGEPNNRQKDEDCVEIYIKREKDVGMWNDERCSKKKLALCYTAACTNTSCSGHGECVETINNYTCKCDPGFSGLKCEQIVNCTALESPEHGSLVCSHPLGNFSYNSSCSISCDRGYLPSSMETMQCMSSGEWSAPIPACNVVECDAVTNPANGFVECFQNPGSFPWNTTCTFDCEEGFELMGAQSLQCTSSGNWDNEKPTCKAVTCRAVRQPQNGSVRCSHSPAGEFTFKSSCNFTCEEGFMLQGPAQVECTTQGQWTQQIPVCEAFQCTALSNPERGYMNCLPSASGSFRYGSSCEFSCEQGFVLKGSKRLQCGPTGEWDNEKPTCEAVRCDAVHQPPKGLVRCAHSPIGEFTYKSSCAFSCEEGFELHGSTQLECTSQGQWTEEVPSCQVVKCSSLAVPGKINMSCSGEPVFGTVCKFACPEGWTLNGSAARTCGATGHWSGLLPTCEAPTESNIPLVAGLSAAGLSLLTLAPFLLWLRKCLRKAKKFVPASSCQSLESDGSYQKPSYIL

Read-out in this assay: E-selectin (Homo sapiens) (UniProt P16581)
Kind of assay: BSK_LPS_Eselectin: BioMAP Diversity Plus: LPS Assay for Eselectin Biomarker Activity (AID 2283077). The settings on record: primary human HUVEC with PBMC; actives raise or lower the signal. As for the experimental part: BSK_LPS is a cell-based, multiplexed-readout assay that uses umbilical vein endothelium and peripheral blood mononuclear cells, a human vascular primary cell co-culture, with measurements taken at 24 hours after chemical dosing in a 96-well plate.BSK_LPS_Eselectin is an assay component measured in the BSK_LPS assay. It measures E-selectin antibody related to regulation of gene expression using ELISA technology.Data from the assay component BSK_LPS_Eselectin was analyzed into 1 assay endpoint. This assay endpoint, BSK_LPS_Eselectin, was analyzed with bidirectional fitting relative to DMSO as the negative control and baseline of activity. Using a type of binding reporter, gain or loss-of-signal activity can be used to understand changes in the signaling as they relate to the gene SELE. Furthermore, this assay endpoint can be referred to as a primary readout, because this assay has produced multiple assay endpoints where this one serves a signaling function. To generalize the intended target to other relatable targets, this assay endpoint is annotated to the cell adhesion molecules intended target family, where the subfamily is selectins.
The levels of cell surface (or secreted, indicated by the prefix "s") biomarker endpoints were measured by ELISA. Overt cytotoxicity to cells in confluent adherent cultures (all systems other than the BT system) was assessed by measuring total protein levels using sulforhodamine B (SRB) staining in parallel cultures at the time of biomarker measurements, indicated as SRB endpoints. For proliferation assays for adherent cell types, individual cell types are cultured at sub-confluence and relative cell numbers quantified by SRB staining at time points optimized for each system (48 h: 3C and CASM3C systems; 72 h: BT and HDF3CGF systems; 96 h: SAg system). SRB was performed by staining cells with 0.1% SRB after fixation with 10% TCA and reading wells at 560 nm.Viability and proliferation of PBMC (T cells) was quantified by Alamar Blue reduction for the SAg and BT systems. For PBMC viability (referred to as PBMC Cytotoxicity within the assay endpoint names), cells were plated (75,000/well in a 96-well plate) and then chemical samples added for 1 h before addition of activators, SEB and TSST-1 (20 ng/mL final concentration each). Cells were incubated for 90 h. Then, Alamar Blue (20 uL/well) (Invitrogen, Cat DAL1100) was added for 6 h, and the plates were read with a fluorescence microplate reader at 546/580 nm (excitation/emission). For PBMC proliferation, cells were plated and activated as above but incubated for only 16 h prior to addition of Alamar Blue. Plates were read after 6 h.
As for `CC(=O)c1ccc2c(c1)[C@H](NC(=O)c1ccc(F)cc1)[C@@H](O)C(C)(C)O2`, the outcome was inactive.
With `COC(=O)CC(=O)OC`, the outcome was inactive.
For the molecule `Nc1nc2ncc(CNc3ccc(C(=O)N[C@@H](CCC(=O)O)C(=O)O)cc3)nc2c(=O)[nH]1`, the outcome was inactive.
In the case of `CCNc1ccccc1`, the outcome was inactive.
On the same count and under the same terms, with `O=C(NS(=O)(=O)/C=C/c1ccccc1)c1ccc(F)cc1Cl` the entry was “inactive”; with `C=CCCCCCCCCC(=O)O`, “inactive”.
Still for that read-out and setting: with `Cc1ccc(O)cc1` the entry was “inactive”; with `O=C(O)c1cccc(Oc2ccccc2)c1`, “inactive”; with `COc1ccc(-n2nc(C(F)F)cc2-c2ccc(S(C)=O)cc2)cc1` (stereo not given), “inactive”.
The same measure, in the same setting: under `CNCc1ccc(NC(=O)c2c[nH]c3c2C(=O)CCC3)cc1` stands “inactive”; under `CC(O)CN(CCN(CC(C)O)CC(C)O)CC(C)O` (stereo not given), “inactive”; under `Nc1cccc(N)c1`, “inactive”.
For `O=C(O)c1cc(N=Nc2ccc(S(=O)(=O)Nc3ccccn3)cc2)ccc1O`, the outcome was inactive.
Regarding `O=C1CCC(N2C(=O)c3ccccc3C2=O)C(=O)N1` (stereo not given), the outcome was inactive.
On the same count and under the same terms, under `CCOC(=O)COc1ccc2c(c1)CC(NCC(O)c1cccc(Cl)c1)CC2` (stereo not given) stands “inactive”.
As to `Cn1c(=O)c2c(ncn2C)n(C)c1=O`, the result was inactive.
Still for that read-out and setting: under `C[C@](N)(Cc1ccc(O)c(O)c1)C(=O)O` stands “inactive”.
As to `O=C(O)c1cccc(N(Cc2cccnc2)c2ccc(OC(F)F)c(OC(F)F)c2)c1`, the AC50 was 11 µM (active).
Regarding `CC1=CC(=O)CC(C)(C)C1`, the outcome was inactive.
Same read-out and setting: with `CC1(C)C(=O)N(Br)C(=O)N1Br` the entry was “inactive”; with `Cc1ccc(C)c(O)c1`, “inactive”.
In the case of `CCCCC(CC)COC(=O)CCCCCCCCC(=O)OCC(CC)CCCC` (stereo not given), the result was inactive.
In the case of `CC(C)CCO`, the outcome was inactive.
Take `CC(=O)OCCC(C)C`: the result was inactive.
Same read-out and setting: with `CNS(=O)(=O)c1cc(C(=O)N2CCC(CCN3C4CCC3CC(n3c(C)nc5ccccc53)C4)(c3cccc(F)c3)CC2)c(Cl)cc1F` (stereo not given) the entry was “inactive”; with `COc1cccc(-c2ccc(/C=C\CN3CCCCCC3)cc2Cl)c1`, “inactive”.
In the case of `CCOc1cccc(-n2cc(C(=O)N3CCN(c4cc(C(=O)O)c5ccccc5c4)CC3)nc2-c2ccc(C)cc2)c1`, the concentration at half-maximal activity (AC50) was 31.3 µM (active).
Take `CN(C)c1ccc(N=NS(=O)(=O)O)cc1`: the result was inactive.
`O=C1OC(=O)C2C3C=CC(C3)C12` (stereo not given): the result was inactive.
The same measure, in the same setting: with `CC[C@H]1OC(=O)[C@H](C)[C@@H](O[C@H]2C[C@@](C)(OC)[C@@H](O)[C@H](C)O2)[C@H](C)[C@@H](O[C@@H]2O[C@H](C)C[C@H](N(C)C)[C@H]2O)[C@](C)(O)C[C@@H](C)C(=O)[C@H](C)[C@@H](O)[C@]1(C)O` the entry was “inactive”.
As for `Cc1ccc(N)cc1O`, the outcome was inactive.
Still for that read-out and setting: under `CC(C)=CCC/C(C)=C\CO` stands “inactive”.
Still for that read-out and setting: with `COC(=O)c1c(Cl)c(Cl)c(C(=O)OC)c(Cl)c1Cl` the entry was “inactive”.
As to `CC(C)c1cccc(C(C)C)c1N1C(=O)c2ccc(O)cc2C1=O`, the concentration at half-maximal activity (AC50) was 18.9 µM (active).
On to `Cc1[nH]cnc1C[C@H]1CCc2c(C)c3ccccc3n2C1=O`, for which the outcome was inactive.
On the same count and under the same terms, under `C=CC(=C)CCC=C(C)C` stands “inactive”.
Same read-out and setting: under `CCOC(=O)CC(CC(=O)OCC)(OC(C)=O)C(=O)OCC` stands “inactive”; under `Cc1c(-c2cccnc2)c2ccccc2n1CCCCC(=O)O`, “inactive”.
The same measure, in the same setting: under `O=C1CCCCCN1` stands “inactive”.
For the molecule `O=c1n(CC2CO2)c(=O)n(CC2CO2)c(=O)n1CC1CO1` (stereo not given), the AC50 was 20 µM (active).
